The full list was thinned out, with hits kept by preference.
HT1080-NT tox – kills 2HG-producing HT-1080-NT fibrosarcoma cells. Potency, µM (highest dose often 46.1 µM), inactives show top-dose activity, negative = less viability, hits mostly cytotoxic. HT-1080-NT fibrosarcoma viability, CellTiter-Glo ATP luminescence, 48 h. hit rate 1.6% among 360,000;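 further: NT is the 2HG producing partner of a matched IDH1 knockdown line; potency means the concentration at half of the fitted maximal effect; 0% = DMSO-treated cells and -100% = media-only wells without cells; nearly all actives have a fitted effect of over 55% in size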
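Read-out is CellTiter-Glo luminescence after 10 minutes at room temperature, following 48 hours' compound treatment of HT-1080-NT cells (750 cells/well, RPMI, 5% FBS, 37 degrees C).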
12-LOX inh – ALOX12 (human) lipoxygenase inhibition; P18054; purified 12hLO, xylenol orange hydroperoxide absorbance; Potency, µM (top dose mostly 108 µM), without a hit: at the top dose activity change, negative = inhibition, usual class: inhibitors; hit rate 1.1% among 580,000; further: potency means the concentration at half of the fitted maximal effect
Target sequence (P18054 whole entry, looked up): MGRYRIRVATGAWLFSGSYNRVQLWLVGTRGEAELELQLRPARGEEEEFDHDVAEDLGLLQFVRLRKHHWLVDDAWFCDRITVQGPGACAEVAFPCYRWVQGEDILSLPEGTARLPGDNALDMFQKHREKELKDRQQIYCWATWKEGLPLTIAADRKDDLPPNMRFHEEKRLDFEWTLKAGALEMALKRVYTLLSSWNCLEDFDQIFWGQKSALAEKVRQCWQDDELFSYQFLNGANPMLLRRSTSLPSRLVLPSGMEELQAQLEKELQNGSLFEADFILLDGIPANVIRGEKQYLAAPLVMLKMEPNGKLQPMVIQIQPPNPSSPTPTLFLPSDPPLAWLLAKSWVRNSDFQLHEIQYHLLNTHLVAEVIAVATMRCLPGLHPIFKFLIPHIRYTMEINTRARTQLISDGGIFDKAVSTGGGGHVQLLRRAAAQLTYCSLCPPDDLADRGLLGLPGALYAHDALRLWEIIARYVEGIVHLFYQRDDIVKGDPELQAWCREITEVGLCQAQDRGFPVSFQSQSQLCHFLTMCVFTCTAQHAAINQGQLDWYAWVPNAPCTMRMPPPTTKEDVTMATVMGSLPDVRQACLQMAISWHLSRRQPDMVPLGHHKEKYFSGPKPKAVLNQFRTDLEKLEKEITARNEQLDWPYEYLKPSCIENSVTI
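Hydroperoxide product was detected by ferrous iron/xylenol orange as the 573 to 405 nm absorbance ratio. Arachidonic acid at 40 uM (final) was turned over for 30 min at room temperature by 150 nM human 12hLO, pH 7.0 Hepes buffer, after 15 min compound preincubation.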
IL1B secr inh – inflammasome signaling inhibition, IL-1 beta readout. THP-1 LPS/ATP IL-1B secretion, AlphaLISA, 16 h; hits give low values. activity change, % at 57.5 µM. hit rate 4.7% among 360,000. AID 743279; in the data active means activity change below about -50%; inconclusive means mostly about -30% to -49%
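Secreted IL-1B measured by AlphaLISA bead assay after 16 h compound exposure of THP-1 cells; compounds (final up to 57.5 uM) added 1 h before LPS (250 ng/mL) and ATP (1.25 mM) stimulation; lower signal means less secretion.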
HT1080 IDH1KD tx – kills HT-1080 cells with IDH1 knockdown; Potency, µM (highest dose often 46.1 µM), for the others: at the highest dose activity, negative = toxicity, hits mostly cytotoxic; HT-1080 IDH1 knockdown viability, ATP luminescence, 48 h; hit rate 2% among 360,000;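 further: potency means the concentration at half of the fitted maximal effect; 0% = DMSO wells and -100% = cell-free medium wells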
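Knockdown cells (IDH1KD HT-1080) received compounds 2 h after plating at 750 cells/well and were kept 48 h at 37 °C in 5% FBS RPMI. A CellTiter-Glo luminescence read gave % activity for curve fitting.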
DT40 TDP1 CPT – growth inhibition of DT40 Tdp1-/-;hTDP1 cells with camptothecin (screen for TDP1 inhibitors); AID 686979; chicken DT40 Tdp1-/-;hTDP1 cells + 20 nM CPT, ATP luminescence, 48 h; Potency, µM (top dose mostly 46.2 µM), inactives show at the top dose activity change, negative = growth inhibition, most hits filed as inhibitors; hit rate 12% among 420,000; further: potency means the concentration at half of the fitted maximal effect; nearly all actives have a fitted effect of over 55% in size
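Cell growth measured by CellTiter-Glo luminescence after a minimum 48 h, 37 C compound exposure with 20 nM CPT in Tdp1-knockout DT40 cells stably expressing hTDP1, seeded 400/well; qHTS titration format.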
DT40 TDP1 no CPT – qHTS for Inhibitors of human tyrosyl-DNA phosphodiesterase 1 (TDP1): qHTS in cells in absence of CPT. DT40 Tdp1-/- hTDP1 cells, no CPT, ATP luminescence, 48 h. Potency, µM (top dose mostly 46.2 µM), inactives show top-dose activity change, negative = growth inhibition, usual class: inhibitors. hit rate 15% among 420,000. AID 686978, 2013; further: potency means the concentration at half of the fitted maximal effect; nearly all actives have a fitted effect of over 55% in size
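Chicken DT40 Tdp1-/- cells complemented with human TDP1, screened without camptothecin (DMSO vehicle only), 400 cells/well. Compounds pin-transferred, cells incubated at 37 °C for at least 48 hr. Growth read as ATP-dependent luminescence (CellTiter-Glo, 30 min at RT).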
An asterisk follows results filed as active; u = inconclusive; x = no result given; ! = repeats disagree; [ ] = another dose, or the depositor's remark. Unless noted, the call rests on the fitted dose curve; in most records, active means well fitted curve in the direction sought with a large enough effect; inconclusive means small, poorly fitted or top-dose-only effect, or another doubt; inactive means no such curve, though single readings can be large; an effect the other way counts as inactive or inconclusive. Unless noted, on the % scale 0 is the no-effect control and ±100 the full control effect.

SMILES	HT1080-NT tox	12-LOX inh	IL1B secr inh	HT1080 IDH1KD tx	DT40 TDP1 CPT	DT40 TDP1 no CPT
O=C(C1CCCCC1)N1C[C@@H]2C[C@H](C1)c1c(-c3ccc(Cl)cc3)ccc(=O)n1C2	x	4.1%[176 µM]	x	x	x	x
O=C(NCCNC(=O)c1cn(Cc2ccccc2)c2ccccc12)c1ccncc1	x	-8.3%	x	x	x	x
O=C(O)C1=NOC2CN(CC3CC3)CC12 (configuration not stated)	x	0.7%[12.5 µM]	x	x	x	x
O=C1/C(=C/c2ccccc2)C[C@@]2(O)[C@H]3Cc4ccc(O)c5c4[C@@]2(CCN3CC2CC2)C1O5 (some centres not stated)	1.64µM*	x	-108.3*	3.66µM*	3.26µM*	2.59µM*
O=C(N/N=C/c1cc(Br)c(Br)s1)c1ccncc1	-11.5%	-11.0%	59.6	-25.1%	13µM*	9.2µM*
COc1ccc(CNCCc2c(C)[nH]c3ccc(OC(F)(F)F)cc23)c(OC)c1	20.6µM*	u	-95.5*	23.1µM*	4.61µM*	1.84µM*
COc1cc(C2SCC(=O)Nc3[nH]ncc32)ccc1OCC(C)C (configuration not stated)	x	-6.3%	x	x	x	x
CCN(CCCl)Cc1ccccc1Br	28.7%	-14.2%	19.7	4.9%	16.4µM*	u
CCC(CC)C(=O)NC[C@H]1C[C@@H]2CCN1C[C@@H]2c1cc(-c2ccc(OC)c(OC)c2)nn1C	x	36.0%	x	x	x	x
CC[N+](C)(CC)CCCCOc1ccc2c(c1)C(=O)c1cc(OCCCC[N+](C)(CC)CC)ccc1-2	-3.2%	u	0.0	-9.0%	u	29.1µM*
CC(C)Oc1ccc(C(=O)N2CCC3(CC2)c2nccn2-c2ccccc2CN3C)cc1	x	19.2%	x	x	x	x
CC[C@H]1CN2CC[C@H]1C[C@@H]2CNC(=O)Nc1cccc(C(F)(F)F)c1	x	21.7%[176 µM]	x	x	x	x
COc1c(OP2(=S)OCC(C)(C)CO2)cnn(C2CCCCC2)c1=O	-2.8%	-3.5%	-13.0	-6.9%	23.1µM*	20.6µM*
N#Cc1cccc(-c2ccc3n(c2=O)C[C@H]2C[C@@H]3CN(C(=O)CSCC(=O)O)C2)c1	x	7.8%[176 µM]	x	x	x	x
c1ccc(C(O[C@H]2CCCN(CCc3ccc4c(c3)OCO4)C2)c2ccccc2)cc1	x	u	x	x	u	23.7µM*
O=C(CCc1nc2ccccc2s1)N1[C@H]2CC[C@@H]1c1cnc(-c3ccc(F)cc3)nc1C2	x	22.3%	x	x	x	x
CCN1C(=O)CCNCC12CCOCC2	x	50.4%	x	x	x	x
O=S(=O)(c1ccccc1)N1[C@H]2CC[C@@H]1c1cncnc1C2	x	23.7%	x	x	x	x
CCCCc1cn(C[C@H]2C[C@@H]3CCN2C[C@@H]3C(=O)NCc2ccc(F)cc2)nn1	x	2.7%[176 µM]	x	x	x	x
CC(CO)NC(=O)C1C=C2c3cccc4[nH]cc(c34)C[C@H]2N(C)C1 (some centres not stated)	x	x	x	x	7.8%	-2.6%
O=[N+]([O-])NC1=NCCN1Cc1ccc(Cl)nc1	4.9%	3.8%	16.6	-2.0%	x	2.59µM*
Cc1cc(N(CCCl)CCCl)ccc1C=Cc1ccncn1	-5.1%	5.0%	-15.4	u	2.59µM*	4.61µM*
COC(=O)C1=Nc2ccccc2/C1=C\c1c(O)n(-c2cc(OC)ccc2OC)c(=O)[nH]c1=O	-1.3%	u	-25.6	-12.4%	-9.9%	-14.2%
COC(=O)[C@@]12CCCCN1[C@H](c1ccc(-c3ccc(Cl)c(Cl)c3)c(OC)c1)[C@H]1C(=O)N(C)C(=O)[C@H]12	16.0%	-29.0%	1.8	13.0%	18.4µM*	16.4µM*
COC(=O)[C@@H]1[C@@H](CO)[C@@H]2Cn3c(cccc3=O)[C@H]1N2C(=O)Nc1cc(F)ccc1F	x	-3.7%	x	x	x	x
SMILES	HT1080-NT tox	12-LOX inh	IL1B secr inh	HT1080 IDH1KD tx	DT40 TDP1 CPT	DT40 TDP1 no CPT
O=C(C1CCOCC1)N1CCC2(CC1)NCc1ccccc1-n1ccnc12	x	16.0%	x	x	x	x
O=c1c2ccccc2nc(Cc2ccccc2)n1-c1ccccc1	0.0%	-0.1%	16.3	-2.3%	u	14.6µM*
O=C1OCC2(CCN(Cc3cccc(Cl)c3)C2)N1c1ccncc1 (configuration not stated)	x	13.8%[176 µM]	x	x	x	x
O=P(N1CC1)(N1CC1)N1CCc2ccccc21	u	-7.2%	30.2	-7.4%	7.31µM*	8.2µM*
COc1ccc(N2C(=O)NC(=O)/C(=C\c3ccccc3[N+](=O)[O-])C2=O)cc1	2.3%	u	5.6	-5.1%	-19.5%	-10.6%
O=C(c1ccccc1F)c1cn(CC(=O)N2CCCC2)c2ccccc12	-5.2%	33.2%[57.4 µM]	5.8	-0.1%	u	16.4µM*
CC(C)C1C(=O)N2CCC[C@H]2[C@]2(O)O[C@](NC(=O)[C@@H]3C=C4c5cccc6[nH]cc(c56)C[C@H]4N(C)C3)(C(C)C)C(=O)N12 (some centres not stated)	x	22.3%	x	x	u	u
Cc1ccc(C(=O)NC[C@H]2C[C@@H]3CCN2C[C@@H]3c2cc(C3CCCCC3)nn2C)cc1	x	2.8%[176 µM]	x	x	x	x
CCc1nnc2ccc(N3CCN(CC)CC3)nn12	x	10.1%	x	x	x	x
Cc1ccc(C)c(S(=O)(=O)Nc2ccc3c(c2)CCCN3C(=O)c2cccs2)c1	x	-2.6%	x	x	16.4µM*	18.4µM*
CC(C)CCNc1nnnc2c1sc1nc(N3CCOCC3)c3c(c12)CC(C)(C)SC3	17.4%	-8.6%	-23.8	12.3%	23.1µM*	18.4µM*
COc1ccc(C2SCC(=O)Nc3[nH]ncc32)cc1OC1CCCC1 (configuration not stated)	x	-1.1%	x	x	x	x
CCOC(=O)c1ccc(NC(c2ccc(N(C)C)cc2)P(=O)(OC(C)C)OC(C)C)cc1 (configuration not stated)	-22.1%	-3.6%	8.5	-29.8%	u	29.1µM*
COc1ccc(CN2CCN(C(=O)Cc3ccccc3)CC2)cc1Br	6.0%	0.631µM*	-19.7	8.8%	-18.6%	-10.4%

High-throughput results as filed in PubChem BioAssay.
